Experimental data reported in PubChem BioAssay AID1159580 (chemical genetic matrix, 2015).
Among all 5,500 compounds or so, about 2,000 (36%) were called active. Another 18% or so got no clear call; they are omitted. Cut-off read from the data, not from the text of the source: active = normalized growth mostly below about 0.91 (no sharp cut-off); inconclusive = no clear call, values can overlap the other calls; inactive = mostly above about 0.92. Some of the results follow.

Experiment: chemical genetic growth profiling, strain panel (AID 1159580);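 note: tested at 20 µM; growth read once vehicle control cultures reached saturation at 30 °C; 1 = growth at the plate median or of vehicle wells; lower values mean less growth of the strain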
Settings: S. cerevisiae deletion strains, growth OD
[1] = locus YAL013W, strain DEP1, stronger effect = lower value
[2] = locus YCL061C, strain MRC1, stronger effect = lower value
[3] = locus YGR078C, strain PAC10, stronger effect = lower value
[4] = locus YHR030C, strain SLT2, stronger effect = lower value
[5] = locus YJL095W, strain BCK1, stronger effect = lower value
[6] = locus YJL187C, strain SWE1, stronger effect = lower value
[7] = locus YMR307W, strain GAS1, stronger effect = lower value
[8] = locus YNL322C, strain KRE1, stronger effect = lower value
[9] = locus YPL055C, strain LGE1, stronger effect = lower value
[10] = locus YPL241C, strain CIN2, stronger effect = lower value
[11] = locus YBR229C, strain ROT2, stronger effect = lower value
[12] = locus YDL101C, strain DUN1, stronger effect = lower value
[13] = locus YEL061C, strain CIN8, stronger effect = lower value
[14] = locus YGR229C, strain SMI1, stronger effect = lower value
[15] = locus YJR043C, strain POL32, stronger effect = lower value
[16] = locus YKL190W, strain CNB1, stronger effect = lower value
[17] = locus YLR039C, strain RIC1, stronger effect = lower value
[18] = locus YLR262C, strain YPT6, stronger effect = lower value
[19] = locus YOL006C, strain TOP1, stronger effect = lower value

Measured: normalized growth

Nc1nnc(-c2cccc(Cl)c2Cl)c(N)n1
inactive: [1] 0.995 | locus YAL021C, strain ccr4, stronger effect = lower value 1.01 | locus YAL026C, strain drs2, stronger effect = lower value 1.02 | locus YAL030W, strain snc1, stronger effect = lower value 1.03 | locus YAL040C, strain CLN3, stronger effect = lower value 0.986 | locus YBL061C, strain skt5, stronger effect = lower value 1.02 | locus YBR009C, strain hhf1, stronger effect = lower value 1.03 | locus YBR023C, strain chs3, stronger effect = lower value 1.02 | locus YBR171W, strain sec66, stronger effect = lower value 1.04 | locus YBR231C, strain swc5, stronger effect = lower value 1.03 | locus YBR279W, strain paf1, stronger effect = lower value 1.02 | locus YCL011C, strain gbp2, stronger effect = lower value 1.02 | locus YCL016C, strain dcc1, stronger effect = lower value 1.01 | locus YCL061C, strain MRC1 (second series), stronger effect = lower value 1.01 | [2] 1.02 | locus YCL069W, strain vba3, stronger effect = lower value 1.02 | locus YCR088W, strain abp1, stronger effect = lower value 1.02 | locus YDL005C, strain med2, stronger effect = lower value 1.02 | locus YDL040C, strain nat1, stronger effect = lower value 1.02 | locus YDR001C, strain nth1, stronger effect = lower value 1.02 | locus YDR069C, strain doa4, stronger effect = lower value 1.04 | locus YDR137W, strain rgp1, stronger effect = lower value 1.02 | locus YDR159W, strain sac3, stronger effect = lower value 1.03 | locus YDR195W, strain ref2 1.03 | locus YDR297W, strain sur2, stronger effect = lower value 1.02 | locus YDR334W, strain swr1, stronger effect = lower value 1.02 | locus YDR335W, strain msn5, stronger effect = lower value 1.02 | locus YDR363W, strain ESC2, stronger effect = lower value 0.985 | locus YDR392W, strain spt3, stronger effect = lower value 0.987 | locus YEL003W, strain gim4, stronger effect = lower value 1.02 | locus YEL037C, strain rad23, stronger effect = lower value 1.01 | locus YEL061C, strain CIN8 (second series), stronger effect = lower value 1.02 | locus YER002W, strain NOP16, stronger effect = lower value 0.976 | locus YER015W, strain faa2, stronger effect = lower value 1.03 | locus YER016W, strain bim1, stronger effect = lower value 1.02 | locus YER111C, strain swi4, stronger effect = lower value 1.03 | locus YER155C, strain BEM2 (second series), stronger effect = lower value 1.04 | locus YFR010W, strain ubp6, stronger effect = lower value 1.01 | locus YGL167C, strain pmr1, stronger effect = lower value 1.02 | locus YGL173C, strain kem1, stronger effect = lower value 1.03 | locus YGL227W, strain vid30, stronger effect = lower value 1.03 | locus YGL240W, strain doc1, stronger effect = lower value 1.03 | locus YGL253W, strain hxk2, stronger effect = lower value 1.02 | [3] 1.01 | locus YHR013C, strain ard1, stronger effect = lower value 1.05 | locus YHR027C, strain rpn1, stronger effect = lower value 1.02 | [4] 1 | locus YHR079C, strain IRE1, stronger effect = lower value 0.995 | locus YHR142W, strain chs7, stronger effect = lower value 1.02 | locus YJL092W, strain hpr5, stronger effect = lower value 1.01 | locus YJL095W, strain BCK1 (second series), stronger effect = lower value 1.02 | [5] 0.997 | locus YJL115W, strain asf1, stronger effect = lower value 1.03 | locus YJL129C, strain trk1, stronger effect = lower value 1.04 | locus YJL154C, strain vps35, stronger effect = lower value 1.02 | locus YJL164C, strain tpk1, stronger effect = lower value 1.02 | locus YJL166W, strain qcr8, stronger effect = lower value 1.03 | [6] 1.02 | locus YJR066W, strain TOR1, stronger effect = lower value 0.949 | locus YKL160W, strain elf1, stronger effect = lower value 1.03 | locus YKR026C, strain gcn3, stronger effect = lower value 1 | locus YKR091W, strain srl3, stronger effect = lower value 1.02 | locus YLL001W, strain dnm1, stronger effect = lower value 0.997 | locus YLL026W, stronger effect = lower value 1.02 | locus YLL041C, strain sdh2, stronger effect = lower value 1.02 | locus YLR027C, strain aat2, stronger effect = lower value 1.03 | locus YLR113W, strain HOG1, stronger effect = lower value 0.966 | locus YLR221C, strain rsa3, stronger effect = lower value 1.02 | locus YLR258W, strain gsy2, stronger effect = lower value 1.02 | locus YLR262C, strain YPT6 (second series), stronger effect = lower value 1.02 | locus YLR320W, strain mms22, stronger effect = lower value 1.03 | locus YLR342W, strain FKS1, stronger effect = lower value 1.02 | locus YLR357W, strain rsc2, stronger effect = lower value 1.07 | locus YLR370C, strain arc18, stronger effect = lower value 1.02 | locus YLR384C, strain iki3, stronger effect = lower value 1.02 | locus YML120C, strain ndi1, stronger effect = lower value 0.994 | locus YMR058W, strain fet3, stronger effect = lower value 1.02 | locus YMR125W, strain sto1, stronger effect = lower value 1.05 | locus YMR129W, stronger effect = lower value 1.02 | locus YMR205C, strain PFK2, stronger effect = lower value 1.03 | locus YMR231W, strain pep5, stronger effect = lower value 1.01 | [7] 1.01 | locus YNL071W, strain lat1, stronger effect = lower value 1.01 | locus YNL175C, strain NOP13, stronger effect = lower value 0.986 | locus YNL183C, strain NPR1, stronger effect = lower value 0.949 | locus YNL197C, strain WHI3, stronger effect = lower value 0.991 | locus YNL209W, strain ssb2, stronger effect = lower value 1.02 | locus YNL224C, strain SQS1, stronger effect = lower value 0.981 | locus YNL248C, strain rpa49, stronger effect = lower value 1.02 | locus YNL322C, strain KRE1 (second series), stronger effect = lower value 1.02 | [8] 1.01 | locus YNR049C, strain mso1, stronger effect = lower value 1.03 | locus YOR001W, strain rrp6, stronger effect = lower value 1.02 | locus YOR070C, strain gyp1, stronger effect = lower value 1.02 | locus YOR080W, strain dia2, stronger effect = lower value 1.03 | locus YOR083W, strain WHI5 (second series), stronger effect = lower value 0.992 | locus YOR083W, strain WHI5, stronger effect = lower value 1.01 | locus YOR106W, strain vam3, stronger effect = lower value 1.03 | locus YOR231W, strain MKK1, stronger effect = lower value 1.01 | locus YOR265W, strain rbl2, stronger effect = lower value 1.02 | locus YOR270C, strain vph1, stronger effect = lower value 1.08 | locus YOR290C, strain snf2, stronger effect = lower value 1.04 | locus YPL051W, strain arl3, stronger effect = lower value 1.02 | [9] 0.994 | locus YPL078C, strain atp4, stronger effect = lower value 1.01 | locus YPL106C, strain sse1, stronger effect = lower value 1.02 | locus YPL240C, strain hsp82, stronger effect = lower value 1.02 | [10] 1 | locus YPL256C, strain CLN2, stronger effect = lower value 0.989

CSC(=NCc1cccnc1)NC#N
inactive: [1] 0.991 | [11] 1 | [2] 1 | [12] 1 | locus YDR150W, strain NUM1, stronger effect = lower value 0.997 | [13] 0.993 | [3] 1 | [14] 1 | [4] 1.01 | locus YHR087W, strain rtc3, stronger effect = lower value 1 | [6] 0.994 | [15] 0.986 | locus YJR075W, strain HOC1, stronger effect = lower value 0.998 | [16] 0.998 | [17] 1 | locus YLR058C, strain SHM2 (second series), stronger effect = lower value 0.992 | locus YLR085C, strain ARP6, stronger effect = lower value 1.02 | [18] 1.01 | locus YML094W, strain GIM5, stronger effect = lower value 1.06 | locus YMR219W, strain ESC1, stronger effect = lower value 1 | locus YMR263W, strain SAP30, stronger effect = lower value 0.992 | locus YNL153C, strain GIM3, stronger effect = lower value 1.01 | locus YNL298W, strain CLA4 (second series), stronger effect = lower value 1.01 | [8] 0.998 | locus YNR030W, strain Alg12, stronger effect = lower value 1 | [19] 1.03 | [9] 0.994 | [10] 0.987 | locus YPR135W, strain CTF4, stronger effect = lower value 1.01

COC(=O)C[C@H]1C(C)(C)C(=O)[C@@H]2CC3=C4CC(OC)O[C@@H](c5ccoc5)[C@]4(C)CCC3[C@@]1(C)C2=O (stereo partly specified)
inactive: locus YBR021W, strain FUR4, stronger effect = lower value 1.01 | [11] 0.994 | locus YCL029C, strain bik1, stronger effect = lower value 0.987 | locus YDL035C, strain GPR1, stronger effect = lower value 1.02 | locus YDL074C, strain BRE1, stronger effect = lower value 1.01 | [12] 1.01 | locus YDL134C, strain PPH21, stronger effect = lower value 1 | locus YDL185W, strain tfp1, stronger effect = lower value 1 | locus YDL192W, strain arf1, stronger effect = lower value 1 | locus YDR101C, strain arx1, stronger effect = lower value 0.995 | locus YDR162C, strain NBP2, stronger effect = lower value 1 | locus YDR318W, strain mcm21, stronger effect = lower value 0.998 | locus YDR388W, stronger effect = lower value 0.991 | locus YDR502C, strain sam2, stronger effect = lower value 0.989 | [13] 0.999 | locus YER110C, stronger effect = lower value 0.994 | locus YER155C, strain BEM2, stronger effect = lower value 1.01 | locus YER167W, strain BCK2, stronger effect = lower value 1.01 | locus YGL078C, strain dbp3, stronger effect = lower value 1.01 | locus YGL086W, strain mad1, stronger effect = lower value 0.995 | locus YGL248W, strain PDE1, stronger effect = lower value 1.01 | [3] 1.01 | locus YGR135W, strain pre9, stronger effect = lower value 0.99 | [14] 1.03 | locus YGR252W, strain gcn5, stronger effect = lower value 1.01 | [4] 1 | locus YHR079C, strain IRE1 (second series), stronger effect = lower value 0.996 | locus YHR094C, strain hxt1, stronger effect = lower value 0.993 | locus YHR129C, strain ARP1, stronger effect = lower value 1.01 | locus YHR200W, strain rpn10, stronger effect = lower value 0.997 | locus YIL066C, strain RNR3, stronger effect = lower value 1.01 | locus YIL073C, strain SPO22, stronger effect = lower value 0.995 | locus YIL125W, strain kgd1, stronger effect = lower value 0.998 | locus YIR030C, strain dcg1, stronger effect = lower value 1 | [5] 1.01 | locus YJL134W, strain LCB3, stronger effect = lower value 1.01 | locus YJL168C, strain set2, stronger effect = lower value 0.996 | locus YJL187C, strain SWE1 (second series), stronger effect = lower value 1.01 | [15] 1.02 | locus YKL009W, strain mrt4, stronger effect = lower value 0.984 | locus YKL068W, stronger effect = lower value 1 | locus YKL085W, strain MDH1 (second series), stronger effect = lower value 1 | locus YKL085W, strain MDH1, stronger effect = lower value 1 | [16] 1.01 | locus YKR001C, strain vps1, stronger effect = lower value 1 | [17] 0.969 | locus YLR058C, strain SHM2, stronger effect = lower value 1 | locus YLR102C, strain apc9, stronger effect = lower value 1 | [18] 0.982 | locus YLR268W, strain sec22, stronger effect = lower value 1.01 | locus YLR330W, strain CHS5, stronger effect = lower value 1 | locus YLR342W, strain FKS1 (second series), stronger effect = lower value 0.991 | locus YLR371W, strain rom2, stronger effect = lower value 1 | locus YLR418C, strain cdc73, stronger effect = lower value 0.992 | locus YML016C, strain PPZ1, stronger effect = lower value 1 | locus YML032C, strain rad52, stronger effect = lower value 0.997 | locus YML124C, strain tub3, stronger effect = lower value 1 | locus YMR078C, strain ctf18, stronger effect = lower value 0.99 | locus YMR223W, strain ubp8, stronger effect = lower value 1.01 | [7] 1.03 | locus YNL067W, strain RPL9B, stronger effect = lower value 1.01 | locus YNL233W, strain BNI4, stronger effect = lower value 1.04 | locus YNL250W, strain rad50, stronger effect = lower value 0.986 | locus YNL271C, strain bni1, stronger effect = lower value 1 | locus YNL298W, strain CLA4, stronger effect = lower value 0.984 | locus YNL307C, strain MCK1, stronger effect = lower value 0.985 | locus YNR052C, strain pop2, stronger effect = lower value 1.01 | [19] 1.06 | locus YOL012C, strain htz1 1.32 | locus YOL147C, strain pex11, stronger effect = lower value 0.995 | locus YOR061W, strain CKA2, stronger effect = lower value 0.999 | locus YOR069W, strain VPS5, stronger effect = lower value 1.01 | locus YOR136W, strain idh2, stronger effect = lower value 0.999 | locus YOR144C, strain elg1, stronger effect = lower value 0.988 | locus YOR184W, strain ser1, stronger effect = lower value 1.01 | locus YOR316C, strain cot1, stronger effect = lower value 1 | [9] 1.03 | [10] 1 | locus YPR119W, strain clb2, stronger effect = lower value 1.01 | locus YPR141C, strain kar3, stronger effect = lower value 0.999 | locus YPR163C, strain tif3, stronger effect = lower value 0.996 | locus YPR167C, strain met16, stronger effect = lower value 1 | strain wtn01, stronger effect = lower value 1.01
